Assay results: PubChem BioAssay (NCATS)
Inconclusive results are not listed. Calls of active or inactive are those of the source. Unless noted, calls follow the shape of the dose curve; as a rule, active = well fitted curve in the direction sought with a large enough effect; inconclusive = small, poorly fitted or top-dose-only effect, or another doubt; inactive = no such curve, though single readings can be large; an effect the other way counts as inactive or inconclusive.

Assays:
[1] = biological target: Glucocorticoid receptor (Homo sapiens) (UniProt P04150); experiment: GR-GFP Redistribution (AID 450;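 active = compounds whose dose series gives a full or clear partial fitted curve of increased nuclear translocation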; also: potency is read from the fitted curve at half-maximal effect); settings: U2OS GR-GFP nuclear translocation, laser cytometry, 2 h
[2] = biological target: Cytochrome P450 3A4 (Homo sapiens) (UniProt P08684); experiment: qHTS Assay for Activators of Cytochrome P450 3A4 (AID 885); also: nearly all actives have a fitted effect of over 65% in size
How it was run: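 20nM CYP3A4 + 25uM Luciferin-PPXE (=KM), 200mM KPO4; cpd 10 min RT; NADPH regen, 60 min RT; stop w/ detection buffer, 20 min; luminescence. Normalized to 57 uM ketoconazole.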

[3] = biological target: Ubiquitin carboxyl-terminal hydrolase 1 (Homo sapiens) (UniProt O94782); experiment: Inhibitors of USP1/UAF1: Pilot qHTS (AID 504865); also: potency is read from the fitted curve at half-maximal effect; nearly all actives have a fitted effect of over 35% in size
How it was run: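 USP1/UAF1 complex (1nM) preincubated with compound 15 min at room temperature, then Ub-Rho substrate (150nM final) added. Fluorescence read kinetically at 480/540 nm, 6 reads every 60 seconds. Buffer: 50mM HEPES pH 7.8, 0.5mM EDTA, 0.1 mg/ml BSA, 1mM TCEP, 0.01% Tween-20.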

[4] = biological target: DNA dC->dU-editing enzyme APOBEC-3G (Homo sapiens) (UniProt Q9HC16); experiment: qHTS for inhibitors of Vif-A3G interactions: Validation (AID 588379)
How it was run: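 HeLa cells stably expressing Vif and A3G-eYFP, 700 cells/well, incubated overnight at 37 deg C, then exposed to compound overnight at 37 deg C. Inhibition of Vif-mediated degradation read as increased yellow fluorescence (Ex 488/Em 500-530) by laser-scanning cytometry.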

[5] = test system: Zika virus NS2B-NS3 protease (linked construct); experiment: Confirmatory screen NINDS AMC qHTS for Zika virus inhibitors (AID 1347152); also: nearly all actives have a fitted effect of over 70% in size; also: potency is read from the fitted curve at half-maximal effect
How it was run: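 Purified NS2B-NS3 protease with NS2B hydrophilic domain linked to NS3 protease domain by flexible linker, 1 nM final in 10 mM Tris-HCl pH 8.0, 0.01% Tween 20. Compounds preincubated 15 min, room temperature; Bz-Nle-KRR-AMC 10 microM (Km 18.3 µM); 15-min fluorescence change, 4-parameter Hill fit.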

[6] = test system: Zika virus NS2B-NS3 protease (unlinked complex); experiment: Confirmatory screen GU AMC qHTS for Zika virus inhibitors (AID 1347153); also: nearly all actives have a fitted effect of over 70% in size; also: potency is read from the fitted curve at half-maximal effect
How it was run: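 Noncovalent NS2B hydrophilic domain/NS3 protease complex (25 nM) in 10 mM Tris-HCl pH 8.0, 0.01% Tween 20 was preincubated 15 min at room temperature with compounds. Then 10 µM AMC substrate (Km 18.3 µM) was added; fluorescence was read over 15 min and fitted to a 4-parameter Hill equation.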

[7] = Confirmatory screen NINDS Rhodamine qHTS for Zika virus inhibitors (AID 1347161); also: nearly all actives have a fitted effect of over 60% in size; also: potency is read from the fitted curve at half-maximal effect
How it was run: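 Rhodamine110-peptide cleavage (1.5 µM substrate) by 25 nM linked NS2B-NS3 enzyme at pH 8.0 (Tris, Tween 20), after 15 min RT preincubation with compounds; 15-min fluorescence change normalized to controls and Hill-fitted.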

[8] = test system: Zika virus NS2B-NS3 protease (linked); experiment: 384 well plate NINDS AMC confirmatory qHTS for Zika virus inhibitors (AID 1347163); also: potency is read from the fitted curve at half-maximal effect; nearly all actives have a fitted effect of over 50% in size
How it was run: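 Linked protease 5/30/60 nM final; cpds up to 1 mM final, ~15 min preinc. Substrate Ac-VKTGKR-AMC 30 microM final. RT, dark, 25 min; FI ex 355/em 460; normalized to no-enzyme/no-inhibitor ctrls.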

[9] = test system: Zika virus NS2B-NS3 protease (linked construct); experiment: 384 well plate NINDS Rhodamine confirmatory qHTS for Zika virus inhibitors (AID 1347164);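 also: fluorescence from protease cleavage of Ac-LKRR-rhodamine 110 substrate; potency is read from the fitted curve at half-maximal effect; nearly all actives have a fitted effect of over 65% in size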
How it was run: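 Linked protease at a final 5 nM, 30 nM or 60 nM was preincubated ~15 min with compounds, then given 10 microM Ac-LKRR-Rhodamine 110. Fluorescence (ex 485/em 538 nm) after 25 min in the dark at room temperature.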

[10] = Vero cells viability qHTS for Zika virus inhibitors (AID 1347167)
How it was run: (§1)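 Counter-screen for cytotoxicity of hits from NS2B-NS3 protease qHTS. Overnight-attached cells (2.5 x 10^5 cells/mL, DMEM/4% FBS) were dosed in titration, incubated 24 to 48 hours, then assayed by CellTiter Glo.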

[11] = HepG2 cells viability qHTS for Zika virus inhibitors (AID 1347168)
How it was run: as §1

[12] = Primary qHTS for small molecule stabilizers of the endoplasmic reticulum resident proteome: Secreted ER Calcium Modulated Protein (SERCaMP) assay (AID 1508630)
How it was run: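 GLuc-SERCaMP-expressing SH-SY5Y cells, pretreated 16 h with compound, are challenged with thapsigargin to empty ER calcium stores; after 4 h, coelenterazine is added directly to the medium and luminescence is imaged.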

[13] = biological target: Rap guanine nucleotide exchange factor 3 (Homo sapiens) (UniProt O95398); experiment: Confirmatory qHTS for agonist of cAMP-regulated guanine nucleotide exchange factor 3 (EPAC1) (AID 1645881);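 also: EPAC1 catalysed release of BODIPY-GDP from Rap1B seen as fluorescence loss; nearly all actives have a fitted effect of over 75% in size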
[14] = biological target: Rap guanine nucleotide exchange factor 4 (Homo sapiens) (UniProt Q8WZA2); experiment: Confirmatory qHTS for agonist of cAMP-regulated guanine nucleotide exchange factor 4 (EPAC2) (AID 1645884);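 also: nucleotide exchange releases bodipy-GDP from Rap1 and this lowers its fluorescence; nearly all actives have a fitted effect of over 65% in size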
[15] = biological target: Rap guanine nucleotide exchange factor 4 (Homo sapiens) (UniProt Q8WZA2); experiment: Confirmatory qHTS for antagonist of cAMP-regulated guanine nucleotide exchange factor 4 (EPAC2) (AID 1645885); also: potency is read from the fitted curve at half-maximal effect; nearly all actives have a fitted effect of over 25% in size
[16] = Tertiary RLuc qRT-PCR qHTS assay for Zika virus inhibitors (AID 1347169); also: nearly all actives have a fitted effect of over 55% in size; also: potency is read from the fitted curve at half-maximal effect
How it was run: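 Vero cells (1,000 per well) plated overnight at 37 degrees C, treated with compound in DMSO, then infected with recombinant ZIKV-RLuc (Cambodian) at MOI 1-2 for 48-72 hrs. Live-cell Renilla luciferase substrate added; luminescence read after 1-1.5 hrs.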

Furin (Homo sapiens) = Furin (Homo sapiens) (UniProt P09958); experiment: Furin counterscreen qHTS for Zika virus inhibitors (AID 1347149); also: nearly all actives have a fitted effect of over 70% in size; also: potency is read from the fitted curve at half-maximal effect
How it was run: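 Fluorogenic cleavage of BOC-RVRR-AMC (2 microM final, Km ~15 µM) was monitored (ex 340, em 450 nm) at 37C after 15 min RT preincubation of 5 nM furin with compounds in HEPES pH 7.0 buffer with CaCl2 and Triton X-100. Percent inhibition was fitted to a 4-parameter Hill curve.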

[17] = biological target: Calcium and integrin-binding protein 1 (Homo sapiens) (UniProt Q99828); experiment: Primary qHTS for Identification of Calcium Integrin Binding Protein 1 (CIB1) Competitor (AID 1508620);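 also: GST tagged CIB1 binding a fluorescein labelled alphaIIb integrin peptide tracer; top concentration of the series differs between compounds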
How it was run: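 Fluorescence polarization competition: CIB1-GST (1 uM final) preincubated with compound 15 min at room temperature, then FITC-labeled alphaIIb peptide (100 nM final) added for another 15 min. Polarization read at Ex 480/Em 540.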

[18] = biological target: Rap guanine nucleotide exchange factor 3 (Homo sapiens) (UniProt O95398); experiment: Confirmatory qHTS for antagonist of cAMP-regulated guanine nucleotide exchange factor 3 (EPAC1) (AID 1645880); also: nearly all actives have a fitted effect of over 55% in size
How it was run: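 Nucleotide exchange uses 100 nM EPAC1, 250 nM RAP1B-BODIPY-GDP and 50 uM GDP, with compounds in a concentration-titration series. After 5 min at room temperature, fluorescence (480 nm ex/540 nm em) is read every 5 min for 30 min. Data are normalized to control ATA and DMSO.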

[19] = biological target: Rap guanine nucleotide exchange factor 3 (Homo sapiens) (UniProt O95398); experiment: Counterscreen qHTS for antagonist of cAMP-regulated guanine nucleotide exchange factor 3 (EPAC1) (AID 1645888);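 also: fluorescence loss as bound BODIPY-GDP is released from Rap1B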
How it was run: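 Measured: fluorescence of BODIPY-GDP bound to Rap1B, which falls as exchange proceeds. Conditions include 50 uM competing GDP, 5 and 30 min reads, and a later cAMP challenge for antagonist detection.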

[20] = Confirmation and Secondary Assay for Modulators of Hemoglobin Beta Chain Splicing at IVS2 705 locus (AID 930);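 also: HeLa cells stably expressing the EGFP-705 splicing reporter; series mostly up to about 46 µM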
How it was run: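 Restored EGFP fluorescence after 2-day compound exposure reports splicing correction in IVS2-705 EGFP reporter HeLa cells; positive control was 500 nM splice-blocking PNA oligo. Signal measured as well total peak GFP intensity (488 nm excitation).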

[21] = qHTS Assay for Lipid Storage Modulators (AID 1519; calls by dose curve; also: potency is read from the fitted curve at half-maximal effect); settings: Drosophila S3 cells, BODIPY lipid droplet/cell ratio, laser cytometry, cells loaded with oleic acid
How it was run: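 Cells seeded at 5,000 per well were treated with compounds over a concentration series and loaded with oleic acid (400 uM, as added). Lipid droplet fluorescence (488 nm excitation, 500-530 nm channel) was read by laser-scanning cytometry and normalized to 20 uM Triacsin C.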

[22] = biological target: Cytochrome P450 2D6 (Homo sapiens) (UniProt P10635); experiment: Cytochrome P450 family 2 subfamily D member 6 (CYP2D6) small molecule antagonists: luciferase biochemical (cell-free) qHTS assay (AID 1645840; active = well fitted curve in the direction sought with a large enough effect in the repeat runs; an effect the other way counts as inactive or inconclusive; also: potency is read from the fitted curve at half-maximal effect; nearly all actives have a fitted effect of over 55% in size)
How it was run: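 P450-Glo luminescent screen: recombinant CYP2D6 enzyme–proluciferin substrate mix preincubated with compound 10 min at room temperature, then NADPH regeneration added for 1 h at room temperature. Detection reagent added for 20 min; luciferin light read as relative luminescence units.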

[23] = biological target: Cytochrome P450 2C9 (Homo sapiens) (UniProt P11712); experiment: Cytochrome P450 family 2 subfamily C member 9 (CYP2C9) small molecule antagonists: luciferase biochemical (cell-free) qHTS assay (AID 1645842; active = well fitted curve in the direction sought with a large enough effect in the repeat runs; an effect the other way counts as inactive or inconclusive; also: potency is read from the fitted curve at half-maximal effect; nearly all actives have a fitted effect of over 55% in size)
How it was run: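 Luminescence, after 20 min with luciferin detection reagent, reflected CYP2C9 turnover during a 1 h NADPH-driven reaction at 37C. Enzyme-substrate mix contained 0.4% bovine serum albumin and was preincubated with compound 10 min at room temperature.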

[24] = biological target: Glutathione peroxidase 1 (Homo sapiens) (UniProt P07203); experiment: Primary qHTS Assay for Inhibitors of Recombinant Selenoprotein Glutathione Peroxidase 1 (GPX1) (AID 1845191); also: nearly all actives have a fitted effect of over 65% in size
How it was run: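 Recombinant GPX1 (10 nM final) was preincubated with compound for 30 min at room temperature, then reacted with 1 mM GSH, 0.5 mM CHP, 0.5 mM NADPH and 100 nM glutathione reductase; NADPH fluorescence (340/450 nm) was read at 0 and 15 min.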

[25] = biological target: Phospholipid hydroperoxide glutathione peroxidase GPX4 (Homo sapiens) (UniProt P36969); experiment: Primary qHTS Assay for Inhibitors of Recombinant Selenoprotein Glutathione Peroxidase 4 (GPX4) (AID 1845192); settings: outcome: dose series up to 50 µM unless noted
How it was run: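 GR-coupled readout: 100 nM GR, 1 mM GSH, 0.5 mM NADPH; NADPH fluorescence (ex 340/em 450 nm) read at t=0 and after 15 min RT. GPX4 200 nM, preincubated 30 min with compound; substrate 0.5 mM CHP.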

Chain of Furin (Homo sapiens) (P09958 whole entry, looked up): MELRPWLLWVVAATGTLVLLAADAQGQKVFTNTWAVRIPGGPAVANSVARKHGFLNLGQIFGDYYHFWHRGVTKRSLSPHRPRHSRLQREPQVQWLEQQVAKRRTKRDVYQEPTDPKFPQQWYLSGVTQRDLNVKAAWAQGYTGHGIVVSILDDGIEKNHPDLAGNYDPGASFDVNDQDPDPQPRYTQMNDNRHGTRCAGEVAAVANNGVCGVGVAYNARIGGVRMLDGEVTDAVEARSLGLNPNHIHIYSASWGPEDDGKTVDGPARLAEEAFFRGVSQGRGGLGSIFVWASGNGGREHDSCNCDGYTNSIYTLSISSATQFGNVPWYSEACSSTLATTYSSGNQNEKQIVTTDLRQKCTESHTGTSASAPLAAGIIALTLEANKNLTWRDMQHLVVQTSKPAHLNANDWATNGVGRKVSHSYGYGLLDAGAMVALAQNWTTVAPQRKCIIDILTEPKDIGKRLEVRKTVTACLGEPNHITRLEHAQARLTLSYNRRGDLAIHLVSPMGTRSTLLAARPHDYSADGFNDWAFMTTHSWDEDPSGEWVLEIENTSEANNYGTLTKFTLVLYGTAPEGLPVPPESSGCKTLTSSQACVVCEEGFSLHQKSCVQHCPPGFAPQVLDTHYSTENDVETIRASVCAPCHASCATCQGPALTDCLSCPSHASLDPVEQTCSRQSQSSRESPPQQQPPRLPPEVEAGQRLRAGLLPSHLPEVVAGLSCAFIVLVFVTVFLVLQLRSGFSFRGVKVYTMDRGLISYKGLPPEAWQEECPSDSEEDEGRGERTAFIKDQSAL
Chain of Rap guanine nucleotide exchange factor 4 (Homo sapiens) (Q8WZA2 whole entry, looked up): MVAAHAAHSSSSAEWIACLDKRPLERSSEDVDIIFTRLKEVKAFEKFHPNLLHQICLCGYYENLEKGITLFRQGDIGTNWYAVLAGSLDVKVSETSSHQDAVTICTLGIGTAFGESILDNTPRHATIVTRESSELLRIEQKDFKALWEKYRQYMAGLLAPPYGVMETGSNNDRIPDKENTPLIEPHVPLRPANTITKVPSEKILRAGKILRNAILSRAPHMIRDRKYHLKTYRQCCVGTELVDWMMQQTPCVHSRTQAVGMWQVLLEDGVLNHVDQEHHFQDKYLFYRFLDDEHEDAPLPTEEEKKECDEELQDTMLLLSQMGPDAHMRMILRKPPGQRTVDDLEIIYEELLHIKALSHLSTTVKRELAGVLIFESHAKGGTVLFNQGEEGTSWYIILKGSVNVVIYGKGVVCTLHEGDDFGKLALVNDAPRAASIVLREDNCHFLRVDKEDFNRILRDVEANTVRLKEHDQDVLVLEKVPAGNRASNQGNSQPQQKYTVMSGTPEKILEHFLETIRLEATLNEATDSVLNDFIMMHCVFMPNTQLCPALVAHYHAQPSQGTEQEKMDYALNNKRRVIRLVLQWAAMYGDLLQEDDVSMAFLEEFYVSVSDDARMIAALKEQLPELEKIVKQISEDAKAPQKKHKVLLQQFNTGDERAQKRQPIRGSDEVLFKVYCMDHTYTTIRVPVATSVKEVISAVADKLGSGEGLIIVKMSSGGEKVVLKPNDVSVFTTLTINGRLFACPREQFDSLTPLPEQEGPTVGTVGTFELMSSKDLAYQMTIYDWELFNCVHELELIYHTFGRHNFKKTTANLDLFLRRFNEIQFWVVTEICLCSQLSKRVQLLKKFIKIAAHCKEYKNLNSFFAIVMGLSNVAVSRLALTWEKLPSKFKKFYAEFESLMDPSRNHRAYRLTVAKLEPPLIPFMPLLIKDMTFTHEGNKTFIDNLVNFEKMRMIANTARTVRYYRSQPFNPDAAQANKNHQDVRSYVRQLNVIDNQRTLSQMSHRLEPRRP
Chain of Rap guanine nucleotide exchange factor 3 (Homo sapiens) (O95398 whole entry, looked up): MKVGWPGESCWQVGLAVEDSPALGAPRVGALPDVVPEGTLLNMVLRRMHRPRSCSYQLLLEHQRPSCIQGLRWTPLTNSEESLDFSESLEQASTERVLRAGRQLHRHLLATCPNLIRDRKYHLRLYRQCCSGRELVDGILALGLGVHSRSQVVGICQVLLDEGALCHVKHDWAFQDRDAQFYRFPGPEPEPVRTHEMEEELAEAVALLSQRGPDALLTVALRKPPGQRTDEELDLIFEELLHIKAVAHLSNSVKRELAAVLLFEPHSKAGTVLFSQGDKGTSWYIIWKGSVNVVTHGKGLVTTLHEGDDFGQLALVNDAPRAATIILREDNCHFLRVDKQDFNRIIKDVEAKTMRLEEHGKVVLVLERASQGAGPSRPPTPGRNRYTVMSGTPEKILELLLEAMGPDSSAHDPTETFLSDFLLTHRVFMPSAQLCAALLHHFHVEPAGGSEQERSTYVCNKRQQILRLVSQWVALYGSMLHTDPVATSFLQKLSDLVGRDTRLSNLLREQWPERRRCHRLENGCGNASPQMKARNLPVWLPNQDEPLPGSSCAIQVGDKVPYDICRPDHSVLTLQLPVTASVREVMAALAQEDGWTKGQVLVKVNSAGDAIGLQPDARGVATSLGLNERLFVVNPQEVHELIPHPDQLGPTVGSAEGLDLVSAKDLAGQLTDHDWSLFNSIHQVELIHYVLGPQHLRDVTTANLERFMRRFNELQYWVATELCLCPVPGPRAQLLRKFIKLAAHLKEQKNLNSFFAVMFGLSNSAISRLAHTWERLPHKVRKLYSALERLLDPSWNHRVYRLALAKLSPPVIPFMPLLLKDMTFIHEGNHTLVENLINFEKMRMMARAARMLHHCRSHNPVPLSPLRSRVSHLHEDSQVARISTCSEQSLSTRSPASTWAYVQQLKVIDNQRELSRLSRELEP
Chain of Ubiquitin carboxyl-terminal hydrolase 1 (Homo sapiens) (O94782 whole entry, looked up): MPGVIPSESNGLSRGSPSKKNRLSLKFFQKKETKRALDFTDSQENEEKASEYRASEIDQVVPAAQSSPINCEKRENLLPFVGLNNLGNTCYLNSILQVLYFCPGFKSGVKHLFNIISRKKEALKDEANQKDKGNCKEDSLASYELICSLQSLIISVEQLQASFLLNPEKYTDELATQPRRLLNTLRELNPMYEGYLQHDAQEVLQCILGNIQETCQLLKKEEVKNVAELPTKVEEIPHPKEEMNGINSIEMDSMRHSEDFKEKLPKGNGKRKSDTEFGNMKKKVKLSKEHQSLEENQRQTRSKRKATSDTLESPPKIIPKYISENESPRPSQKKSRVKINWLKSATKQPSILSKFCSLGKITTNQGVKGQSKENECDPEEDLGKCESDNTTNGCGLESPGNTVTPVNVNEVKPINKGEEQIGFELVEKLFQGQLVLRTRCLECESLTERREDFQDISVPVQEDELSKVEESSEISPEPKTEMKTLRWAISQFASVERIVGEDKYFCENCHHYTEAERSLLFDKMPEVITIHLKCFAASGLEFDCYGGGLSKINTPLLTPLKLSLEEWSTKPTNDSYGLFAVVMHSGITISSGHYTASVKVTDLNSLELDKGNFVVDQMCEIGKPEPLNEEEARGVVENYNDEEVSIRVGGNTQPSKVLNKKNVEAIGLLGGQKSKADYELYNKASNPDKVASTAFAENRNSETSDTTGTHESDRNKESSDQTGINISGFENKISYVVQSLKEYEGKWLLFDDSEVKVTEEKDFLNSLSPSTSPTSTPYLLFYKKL
Chain of Glutathione peroxidase 1 (Homo sapiens) (P07203 whole entry, looked up): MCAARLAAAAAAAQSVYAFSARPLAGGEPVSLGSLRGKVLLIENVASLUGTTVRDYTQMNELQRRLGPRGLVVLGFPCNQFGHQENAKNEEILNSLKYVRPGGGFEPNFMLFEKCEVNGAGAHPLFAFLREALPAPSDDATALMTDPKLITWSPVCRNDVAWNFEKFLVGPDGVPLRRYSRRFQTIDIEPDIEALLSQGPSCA
Chain of Glucocorticoid receptor (Homo sapiens) (P04150 whole entry, looked up): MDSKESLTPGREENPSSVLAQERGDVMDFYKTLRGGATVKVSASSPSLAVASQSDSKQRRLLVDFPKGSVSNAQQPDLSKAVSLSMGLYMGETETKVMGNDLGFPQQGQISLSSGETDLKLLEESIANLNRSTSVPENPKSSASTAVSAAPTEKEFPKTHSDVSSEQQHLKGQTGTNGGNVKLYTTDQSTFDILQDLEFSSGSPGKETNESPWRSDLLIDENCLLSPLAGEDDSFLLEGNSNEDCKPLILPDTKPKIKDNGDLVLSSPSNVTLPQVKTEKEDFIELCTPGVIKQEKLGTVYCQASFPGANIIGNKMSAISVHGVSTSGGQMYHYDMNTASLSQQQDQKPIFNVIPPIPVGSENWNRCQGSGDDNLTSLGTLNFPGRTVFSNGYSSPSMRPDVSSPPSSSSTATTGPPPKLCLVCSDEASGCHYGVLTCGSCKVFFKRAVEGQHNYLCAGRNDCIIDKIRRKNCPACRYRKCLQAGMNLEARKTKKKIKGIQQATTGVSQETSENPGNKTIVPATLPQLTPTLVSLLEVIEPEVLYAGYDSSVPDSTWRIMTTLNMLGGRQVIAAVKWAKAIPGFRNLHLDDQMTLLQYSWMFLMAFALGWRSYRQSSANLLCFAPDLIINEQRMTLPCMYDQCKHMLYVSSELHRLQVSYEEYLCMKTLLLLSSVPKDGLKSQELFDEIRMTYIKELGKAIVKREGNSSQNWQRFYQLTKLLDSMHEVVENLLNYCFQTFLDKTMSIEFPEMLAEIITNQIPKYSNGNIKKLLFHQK
Chain of DNA dC->dU-editing enzyme APOBEC-3G (Homo sapiens) (Q9HC16 whole entry, looked up): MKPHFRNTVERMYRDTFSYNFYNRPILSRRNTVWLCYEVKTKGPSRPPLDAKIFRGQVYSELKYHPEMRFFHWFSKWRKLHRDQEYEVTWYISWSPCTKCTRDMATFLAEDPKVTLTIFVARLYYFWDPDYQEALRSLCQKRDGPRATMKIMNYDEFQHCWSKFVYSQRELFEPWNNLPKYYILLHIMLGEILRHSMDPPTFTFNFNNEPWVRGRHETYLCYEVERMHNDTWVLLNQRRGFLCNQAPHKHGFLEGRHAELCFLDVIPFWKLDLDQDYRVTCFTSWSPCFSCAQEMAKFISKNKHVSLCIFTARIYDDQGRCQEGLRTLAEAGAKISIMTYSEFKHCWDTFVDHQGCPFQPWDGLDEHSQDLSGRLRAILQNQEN

Cc1cc(C)cc(C(=O)N(C)[C@H](Cc2ccc(-c3ccccc3)cc2)C(=O)N[C@@H](Cc2c[nH]c3ccccc23)C(=O)O)c1
active: Potency [3] 79.4 µM | Potency [5] 9.61 µM | Potency [6] 19.2 µM | Potency [7] 1.75 µM | Potency [8] 158 µM | Potency [9] 28.2 µM | Potency [15] 55.5 µM
inactive: Potency [1] > 46 µM | Potency [2] | Potency [4] | Potency [10] | Potency [11] | Potency [12] | outcome [13] | outcome [14]

O=C(Nc1ccc(Oc2ccccc2)cc1)O[C@@H]1CO[C@H]2[C@@H]1OC[C@@H]2NS(=O)(=O)c1ccc2ccccc2c1
inactive: Potency [5] | Potency [6]

O=C(Nc1ccc(Oc2ccccc2)cc1)O[C@@H]1CO[C@H]2[C@@H]1OC[C@@H]2n1nnnc1-c1ccc(-c2ccccc2)cc1
inactive: Potency [5] | Potency [6] | Potency [16]

COc1ccc(C(=O)Nc2ccc(C(=O)OCc3cc(=O)n4nc(C5CC5)sc4n3)cc2)cc1
inactive: Potency [16]
active: Potency (Furin (Homo sapiens)) 13.2 µM

Cc1cccc(C(=O)Nc2ccc(C(=O)OCc3cc(=O)n4c5c(sc4n3)CCCC5)cc2)c1
inactive: Potency [7] | Potency [16]
active: Potency (Furin (Homo sapiens)) 46.9 µM

O=C(OCC#CCSc1nnc(-c2ccc(Cl)cc2)o1)c1ccc(F)cc1
inactive: Potency [5] | Potency [6] | Potency [16] | outcome [17]

CCCCCCc1cc2cc(-c3nnc(-c4cccc(Cl)c4)o3)c(=O)oc2cc1O
active: Potency [7] 3.55 µM | Potency [15] 7.57 µM
inactive: Potency (Furin (Homo sapiens)) | Potency [18] | outcome [14] | outcome [19]

CCOc1nc2cccc(C(=O)OC(C)OC(=O)OC3CCCCC3)c2n1Cc1ccc(-c2ccccc2-c2nn[nH]n2)cc1 (centres undefined)
active: Potency [21] 7.94 µM | Potency [3] 22.4 µM | Potency [5] 12.1 µM | Potency [6] 17.1 µM | Potency [7] 1.24 µM | Potency [9] 12.6 µM | Potency [16] 14.7 µM | Potency [22] 13.5 µM | Potency [23] 4.77 µM | Potency [25] 7.94 µM
inactive: outcome [20] | Potency [10] | Potency [11] | Potency [12] | outcome [13] | outcome [14] | Potency [24]
-28.3%: max response ([21]; measured here: cell count channel max response)
-78.8%: max response ([21]; measured here: lipid channel max response)
